Test results taken from PubChem BioAssay AID1159580 (chemical genetic matrix, 2015).
The campaign covered roughly 5,500 compounds. About 2,000 (36%) were called active. Another 18% or so got no clear call; they are omitted. No stated cut-off is given here; in the data, active means normalized growth mostly below about 0.91 (no sharp cut-off); inconclusive means no clear call, values can overlap the other calls; inactive means mostly above about 0.92. The list shows a part of the results.

Experiment: chemical genetic growth profiling, strain panel (AID 1159580);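 further: tested at 20 µM; growth read once vehicle control cultures reached saturation at 30 °C; 1 = growth at the plate median or of vehicle wells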
Conditions: growth OD

Measured: normalized growth

O=S1OCC2C(CO1)C1(Cl)C(Cl)=C(Cl)C2(Cl)C1(Cl)Cl (centres undefined)
active: S. cerevisiae deletion strains, locus YNL307C, strain MCK1, stronger effect = lower value 0.885 | S. cerevisiae deletion strains, locus YOR270C, strain vph1, stronger effect = lower value 0.633
inactive: S. cerevisiae deletion strains, locus YJR043C, strain POL32, stronger effect = lower value 0.96 | S. cerevisiae deletion strains, locus YJR075W, strain HOC1, stronger effect = lower value 0.986 | S. cerevisiae deletion strains, locus YKL009W, strain mrt4, stronger effect = lower value 0.947 | S. cerevisiae deletion strains, locus YKL068W, stronger effect = lower value 0.964 | S. cerevisiae deletion strains, locus YKL085W, strain MDH1 (second series), stronger effect = lower value 0.982 | S. cerevisiae deletion strains, locus YKL085W, strain MDH1, stronger effect = lower value 0.982 | S. cerevisiae deletion strains, locus YKL160W, strain elf1, stronger effect = lower value 0.953 | S. cerevisiae deletion strains, locus YKL190W, strain CNB1, stronger effect = lower value 1 | S. cerevisiae deletion strains, locus YKR001C, strain vps1, stronger effect = lower value 0.975 | S. cerevisiae deletion strains, locus YKR026C, strain gcn3, stronger effect = lower value 0.987 | S. cerevisiae deletion strains, locus YKR091W, strain srl3, stronger effect = lower value 0.991 | S. cerevisiae deletion strains, locus YLL001W, strain dnm1, stronger effect = lower value 0.99 | S. cerevisiae deletion strains, locus YLL026W, stronger effect = lower value 1 | S. cerevisiae deletion strains, locus YLL041C, strain sdh2, stronger effect = lower value 0.992 | S. cerevisiae deletion strains, locus YLR027C, strain aat2, stronger effect = lower value 0.961 | S. cerevisiae deletion strains, locus YLR039C, strain RIC1, stronger effect = lower value 1.06 | S. cerevisiae deletion strains, locus YLR058C, strain SHM2, stronger effect = lower value 0.979 | S. cerevisiae deletion strains, locus YLR102C, strain apc9, stronger effect = lower value 0.973 | S. cerevisiae deletion strains, locus YLR221C, strain rsa3, stronger effect = lower value 0.931 | S. cerevisiae deletion strains, locus YLR258W, strain gsy2, stronger effect = lower value 0.973 | S. cerevisiae deletion strains, locus YLR262C, strain YPT6 (second series), stronger effect = lower value 1.06 | S. cerevisiae deletion strains, locus YLR262C, strain YPT6, stronger effect = lower value 1.05 | S. cerevisiae deletion strains, locus YLR268W, strain sec22, stronger effect = lower value 0.97 | S. cerevisiae deletion strains, locus YLR320W, strain mms22, stronger effect = lower value 0.961 | S. cerevisiae deletion strains, locus YLR330W, strain CHS5, stronger effect = lower value 0.984 | S. cerevisiae deletion strains, locus YLR342W, strain FKS1 (second series), stronger effect = lower value 0.872 | S. cerevisiae deletion strains, locus YLR342W, strain FKS1, stronger effect = lower value 0.991 | S. cerevisiae deletion strains, locus YLR357W, strain rsc2, stronger effect = lower value 0.996 | S. cerevisiae deletion strains, locus YLR370C, strain arc18, stronger effect = lower value 0.997 | S. cerevisiae deletion strains, locus YLR371W, strain rom2, stronger effect = lower value 0.949 | S. cerevisiae deletion strains, locus YLR384C, strain iki3, stronger effect = lower value 1 | S. cerevisiae deletion strains, locus YLR418C, strain cdc73, stronger effect = lower value 0.946 | S. cerevisiae deletion strains, locus YML016C, strain PPZ1, stronger effect = lower value 0.991 | S. cerevisiae deletion strains, locus YML032C, strain rad52, stronger effect = lower value 0.974 | S. cerevisiae deletion strains, locus YML120C, strain ndi1, stronger effect = lower value 0.983 | S. cerevisiae deletion strains, locus YML124C, strain tub3, stronger effect = lower value 0.976 | S. cerevisiae deletion strains, locus YMR058W, strain fet3, stronger effect = lower value 0.976 | S. cerevisiae deletion strains, locus YMR078C, strain ctf18, stronger effect = lower value 0.977 | S. cerevisiae deletion strains, locus YMR125W, strain sto1, stronger effect = lower value 0.998 | S. cerevisiae deletion strains, locus YMR129W, stronger effect = lower value 0.992 | S. cerevisiae deletion strains, locus YMR205C, strain PFK2, stronger effect = lower value 0.91 | S. cerevisiae deletion strains, locus YMR223W, strain ubp8, stronger effect = lower value 0.955 | S. cerevisiae deletion strains, locus YMR231W, strain pep5, stronger effect = lower value 0.97 | S. cerevisiae deletion strains, locus YMR263W, strain SAP30, stronger effect = lower value 0.946 | S. cerevisiae deletion strains, locus YMR307W, strain GAS1, stronger effect = lower value 0.978 | S. cerevisiae deletion strains, locus YNL067W, strain RPL9B, stronger effect = lower value 0.981 | S. cerevisiae deletion strains, locus YNL071W, strain lat1, stronger effect = lower value 0.966 | S. cerevisiae deletion strains, locus YNL128W, strain TEP1, stronger effect = lower value 0.975 | S. cerevisiae deletion strains, locus YNL153C, strain GIM3, stronger effect = lower value 0.987 | S. cerevisiae deletion strains, locus YNL209W, strain ssb2, stronger effect = lower value 0.991 | S. cerevisiae deletion strains, locus YNL233W, strain BNI4, stronger effect = lower value 1 | S. cerevisiae deletion strains, locus YNL248C, strain rpa49, stronger effect = lower value 0.992 | S. cerevisiae deletion strains, locus YNL250W, strain rad50, stronger effect = lower value 0.957 | S. cerevisiae deletion strains, locus YNL271C, strain bni1, stronger effect = lower value 0.971 | S. cerevisiae deletion strains, locus YNL298W, strain CLA4, stronger effect = lower value 0.946 | S. cerevisiae deletion strains, locus YNL322C, strain KRE1 (second series), stronger effect = lower value 0.986 | S. cerevisiae deletion strains, locus YNL322C, strain KRE1, stronger effect = lower value 0.978 | S. cerevisiae deletion strains, locus YNR049C, strain mso1, stronger effect = lower value 0.997 | S. cerevisiae deletion strains, locus YNR052C, strain pop2, stronger effect = lower value 0.968 | S. cerevisiae deletion strains, locus YOL006C, strain TOP1, stronger effect = lower value 0.822 | S. cerevisiae deletion strains, locus YOL012C, strain htz1 0.777 | S. cerevisiae deletion strains, locus YOL147C, strain pex11, stronger effect = lower value 0.991 | S. cerevisiae deletion strains, locus YOR001W, strain rrp6, stronger effect = lower value 0.978 | S. cerevisiae deletion strains, locus YOR061W, strain CKA2, stronger effect = lower value 0.987 | S. cerevisiae deletion strains, locus YOR069W, strain VPS5, stronger effect = lower value 0.979 | S. cerevisiae deletion strains, locus YOR070C, strain gyp1, stronger effect = lower value 0.979 | S. cerevisiae deletion strains, locus YOR080W, strain dia2, stronger effect = lower value 0.991 | S. cerevisiae deletion strains, locus YOR083W, strain WHI5, stronger effect = lower value 0.942 | S. cerevisiae deletion strains, locus YOR106W, strain vam3, stronger effect = lower value 0.884 | S. cerevisiae deletion strains, locus YOR136W, strain idh2, stronger effect = lower value 0.98 | S. cerevisiae deletion strains, locus YOR144C, strain elg1, stronger effect = lower value 0.984 | S. cerevisiae deletion strains, locus YOR184W, strain ser1, stronger effect = lower value 0.887 | S. cerevisiae deletion strains, locus YOR265W, strain rbl2, stronger effect = lower value 0.993 | S. cerevisiae deletion strains, locus YOR290C, strain snf2, stronger effect = lower value 0.937 | S. cerevisiae deletion strains, locus YOR316C, strain cot1, stronger effect = lower value 0.975 | S. cerevisiae deletion strains, locus YPL051W, strain arl3, stronger effect = lower value 0.988 | S. cerevisiae deletion strains, locus YPL055C, strain LGE1, stronger effect = lower value 0.974 | S. cerevisiae deletion strains, locus YPL078C, strain atp4, stronger effect = lower value 0.987 | S. cerevisiae deletion strains, locus YPL106C, strain sse1, stronger effect = lower value 0.993 | S. cerevisiae deletion strains, locus YPL240C, strain hsp82, stronger effect = lower value 0.991 | S. cerevisiae deletion strains, locus YPL241C, strain CIN2, stronger effect = lower value 0.985 | S. cerevisiae deletion strains, locus YPR119W, strain clb2, stronger effect = lower value 0.976 | S. cerevisiae deletion strains, locus YPR141C, strain kar3, stronger effect = lower value 0.98 | S. cerevisiae deletion strains, locus YPR163C, strain tif3, stronger effect = lower value 0.978 | S. cerevisiae deletion strains, locus YPR167C, strain met16, stronger effect = lower value 0.971 | S. cerevisiae deletion strains, strain wtn01, stronger effect = lower value 0.954 | S. cerevisiae strains, strain wild type, stronger effect = lower value 0.987
